# Results taken from article PMC7862700, “An all-to-all approach to the identification of sequence-specific readers for epigenetic DNA modifications on cytosine”.
# Legend:
# Test in all cases: DAPPL (digital affinity profiling via proximity ligation, sequencing); 10 mM Tris-HCl pH 7.5, 50 mM NaCl, 1 mM DTT, 4% glycerol, room temperature, 30 min; GST-TFs on glutathione beads, 16-mer random dsDNA library, 0.1% formaldehyde crosslink after washing; high values mean tight binding
# [1] = target: T1, FEV (Homo sapiens, UniProt Q99581 1-238); conditions: protein: recombinant; tags: N-terminal GST; dsDNA, one strand shown
# T1 sequence: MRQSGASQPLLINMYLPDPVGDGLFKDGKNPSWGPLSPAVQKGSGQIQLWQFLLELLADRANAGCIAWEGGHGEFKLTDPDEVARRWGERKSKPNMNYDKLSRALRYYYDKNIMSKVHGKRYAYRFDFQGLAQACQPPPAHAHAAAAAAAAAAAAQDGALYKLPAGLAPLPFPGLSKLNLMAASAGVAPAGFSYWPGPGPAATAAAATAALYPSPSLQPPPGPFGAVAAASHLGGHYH
# Summary of the method: (§1)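 Pools were built from human transcription factors expressed in yeast as GST fusions, captured on glutathione beads and DNA-barcoded, along with a tag-only sample. Incubation with 200 nmole of a 16-mer random double-stranded DNA library lasted 30 min at room temperature in Tris/NaCl/DTT/glycerol buffer, and was followed by washing, 0.1% formaldehyde crosslinking, proximity ligation, PCR amplification and Illumina NextSeq500 sequencing. Binding signal is the quotient of each hexamer's read frequency for a factor and its frequency for the tag-only sample.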
# [2] = target: ETV5 (Homo sapiens, UniProt P41161 1-510); conditions: protein: recombinant; tags: N-terminal GST; dsDNA, one strand shown
# Summary of the method: as §1
# [3] = target: HSF1 (Homo sapiens, UniProt Q00613 1-529); conditions: protein: recombinant; tags: N-terminal GST; chain copies: 3; dsDNA, one strand shown
# Summary of the method: as §1
# [4] = target: T2, SPIC (Homo sapiens, UniProt Q8N5J4 1-248); conditions: protein: recombinant; tags: N-terminal GST; dsDNA, one strand shown
# T2 sequence: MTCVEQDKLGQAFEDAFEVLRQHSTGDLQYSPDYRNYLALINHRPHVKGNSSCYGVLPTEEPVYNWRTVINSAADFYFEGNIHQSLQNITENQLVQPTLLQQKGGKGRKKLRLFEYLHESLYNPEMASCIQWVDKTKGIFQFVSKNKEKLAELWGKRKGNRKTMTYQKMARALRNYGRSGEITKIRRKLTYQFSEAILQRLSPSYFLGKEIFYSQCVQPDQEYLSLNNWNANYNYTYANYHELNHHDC
# Summary of the method: as §1
# [5] = target: ELF4 (Homo sapiens, UniProt Q99607 1-663); conditions: protein: recombinant; tags: N-terminal GST; dsDNA, one strand shown
# Summary of the method: as §1
# [6] = target: T3, ELK4 (Homo sapiens, UniProt P28324-2 1-405); conditions: protein: recombinant; tags: N-terminal GST; dsDNA, one strand shown
# T3 sequence: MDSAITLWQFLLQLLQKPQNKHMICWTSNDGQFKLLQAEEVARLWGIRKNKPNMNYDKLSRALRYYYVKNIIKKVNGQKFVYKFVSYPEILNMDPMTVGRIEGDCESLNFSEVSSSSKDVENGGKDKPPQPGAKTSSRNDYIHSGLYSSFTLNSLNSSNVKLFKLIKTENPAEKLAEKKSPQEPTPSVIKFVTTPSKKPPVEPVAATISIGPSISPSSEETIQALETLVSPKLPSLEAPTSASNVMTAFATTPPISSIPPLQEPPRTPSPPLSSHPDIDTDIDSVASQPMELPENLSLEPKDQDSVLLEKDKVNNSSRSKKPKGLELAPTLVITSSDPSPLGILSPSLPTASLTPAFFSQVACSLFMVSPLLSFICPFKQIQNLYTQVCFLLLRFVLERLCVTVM
# Summary of the method: as §1
# [7] = target: T4, ETV2 (Homo sapiens, UniProt O00321 1-342); conditions: protein: recombinant; tags: N-terminal GST; dsDNA, one strand shown
# T4 sequence: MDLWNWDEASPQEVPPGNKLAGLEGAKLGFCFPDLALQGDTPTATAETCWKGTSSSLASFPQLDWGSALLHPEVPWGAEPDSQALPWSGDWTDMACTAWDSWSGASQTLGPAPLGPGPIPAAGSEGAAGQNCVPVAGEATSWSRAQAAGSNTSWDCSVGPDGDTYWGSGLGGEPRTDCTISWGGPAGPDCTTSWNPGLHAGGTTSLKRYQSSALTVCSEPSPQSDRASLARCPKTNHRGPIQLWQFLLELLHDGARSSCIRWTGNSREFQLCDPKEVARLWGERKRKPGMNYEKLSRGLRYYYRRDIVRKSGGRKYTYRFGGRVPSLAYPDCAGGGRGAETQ
# Summary of the method: as §1
# [8] = target: T5, ELF3 (Homo sapiens, UniProt P78545 1-371); conditions: protein: recombinant; tags: N-terminal GST; dsDNA, one strand shown
# T5 sequence: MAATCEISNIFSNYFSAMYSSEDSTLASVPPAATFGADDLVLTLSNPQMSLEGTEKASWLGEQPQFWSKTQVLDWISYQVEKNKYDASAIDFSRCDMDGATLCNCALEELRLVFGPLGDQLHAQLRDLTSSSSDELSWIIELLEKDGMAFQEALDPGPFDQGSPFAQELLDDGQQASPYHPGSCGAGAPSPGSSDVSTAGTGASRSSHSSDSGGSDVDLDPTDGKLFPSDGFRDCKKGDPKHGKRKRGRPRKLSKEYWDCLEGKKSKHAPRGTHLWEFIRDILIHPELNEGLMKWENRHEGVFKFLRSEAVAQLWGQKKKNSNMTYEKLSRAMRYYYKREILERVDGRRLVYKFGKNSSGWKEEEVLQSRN
# Summary of the method: as §1
# [9] = target: CRX (Homo sapiens, UniProt O43186 1-299); conditions: protein: recombinant; tags: N-terminal GST; dsDNA, one strand shown
# Summary of the method: as §1
# [10] = target: ETV1 (Homo sapiens, UniProt P50549 1-477); conditions: protein: recombinant; tags: N-terminal GST; dsDNA, one strand shown
# Summary of the method: as §1
# Chain of ELF4 (Q99607 whole entry): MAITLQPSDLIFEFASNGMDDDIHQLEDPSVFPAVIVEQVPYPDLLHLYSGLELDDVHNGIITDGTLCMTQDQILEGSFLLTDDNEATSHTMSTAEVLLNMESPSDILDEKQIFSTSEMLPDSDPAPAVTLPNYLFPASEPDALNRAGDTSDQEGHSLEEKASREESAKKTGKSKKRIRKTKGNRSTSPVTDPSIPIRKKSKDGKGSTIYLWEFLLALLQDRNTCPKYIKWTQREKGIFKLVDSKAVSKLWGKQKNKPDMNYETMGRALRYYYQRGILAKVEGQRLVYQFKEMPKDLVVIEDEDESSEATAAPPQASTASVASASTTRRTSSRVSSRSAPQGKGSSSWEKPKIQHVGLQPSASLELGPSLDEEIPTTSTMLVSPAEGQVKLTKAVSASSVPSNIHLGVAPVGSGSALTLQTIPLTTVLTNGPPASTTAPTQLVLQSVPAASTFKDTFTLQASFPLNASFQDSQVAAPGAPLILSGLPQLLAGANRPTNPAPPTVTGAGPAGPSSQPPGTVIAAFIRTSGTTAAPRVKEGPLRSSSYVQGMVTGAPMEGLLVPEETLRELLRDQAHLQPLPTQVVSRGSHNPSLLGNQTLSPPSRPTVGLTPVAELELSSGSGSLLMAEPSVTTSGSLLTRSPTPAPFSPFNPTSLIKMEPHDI
# Chain of HSF1 (Q00613 whole entry): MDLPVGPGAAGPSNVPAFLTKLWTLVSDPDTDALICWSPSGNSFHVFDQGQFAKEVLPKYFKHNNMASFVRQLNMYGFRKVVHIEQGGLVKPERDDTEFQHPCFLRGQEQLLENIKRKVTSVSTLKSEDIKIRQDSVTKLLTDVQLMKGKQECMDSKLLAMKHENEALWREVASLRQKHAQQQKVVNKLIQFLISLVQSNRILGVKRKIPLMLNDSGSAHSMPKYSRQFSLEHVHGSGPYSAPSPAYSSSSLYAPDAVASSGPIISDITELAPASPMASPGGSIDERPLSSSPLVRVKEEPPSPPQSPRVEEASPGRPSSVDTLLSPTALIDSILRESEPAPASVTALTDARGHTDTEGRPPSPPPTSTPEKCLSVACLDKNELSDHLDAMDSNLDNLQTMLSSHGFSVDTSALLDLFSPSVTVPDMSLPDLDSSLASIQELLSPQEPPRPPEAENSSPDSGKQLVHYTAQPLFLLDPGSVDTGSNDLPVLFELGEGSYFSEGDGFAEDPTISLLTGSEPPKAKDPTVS
# Chain of ETV1 (P50549 whole entry): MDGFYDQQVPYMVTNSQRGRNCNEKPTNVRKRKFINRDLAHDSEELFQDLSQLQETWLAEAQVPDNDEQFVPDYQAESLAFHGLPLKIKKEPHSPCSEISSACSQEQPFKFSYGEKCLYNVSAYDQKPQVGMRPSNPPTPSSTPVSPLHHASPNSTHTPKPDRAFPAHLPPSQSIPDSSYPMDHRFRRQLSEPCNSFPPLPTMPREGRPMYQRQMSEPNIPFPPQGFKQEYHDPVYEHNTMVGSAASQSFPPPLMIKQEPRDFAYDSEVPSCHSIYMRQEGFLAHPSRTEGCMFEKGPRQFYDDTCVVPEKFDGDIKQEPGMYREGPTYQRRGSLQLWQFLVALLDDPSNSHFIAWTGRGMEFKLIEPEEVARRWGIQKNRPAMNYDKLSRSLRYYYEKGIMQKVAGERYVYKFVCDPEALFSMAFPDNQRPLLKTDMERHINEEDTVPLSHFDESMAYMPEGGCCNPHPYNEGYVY
# Chain of ETV5 (P41161 whole entry): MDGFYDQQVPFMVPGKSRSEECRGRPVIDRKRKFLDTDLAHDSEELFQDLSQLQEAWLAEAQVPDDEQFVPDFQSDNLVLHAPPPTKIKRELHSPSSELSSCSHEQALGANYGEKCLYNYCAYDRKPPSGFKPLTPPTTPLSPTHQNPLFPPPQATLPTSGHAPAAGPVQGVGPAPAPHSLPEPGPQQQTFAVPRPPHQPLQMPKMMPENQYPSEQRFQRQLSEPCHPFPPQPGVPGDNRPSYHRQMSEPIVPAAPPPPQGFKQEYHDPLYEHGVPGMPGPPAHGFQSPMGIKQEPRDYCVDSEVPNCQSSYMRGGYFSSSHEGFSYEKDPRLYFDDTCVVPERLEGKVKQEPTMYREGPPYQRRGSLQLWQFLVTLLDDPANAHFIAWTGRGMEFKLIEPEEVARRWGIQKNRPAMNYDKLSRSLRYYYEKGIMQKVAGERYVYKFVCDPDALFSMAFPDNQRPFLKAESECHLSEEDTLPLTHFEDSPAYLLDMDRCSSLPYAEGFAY
# Chain of CRX (O43186 whole entry): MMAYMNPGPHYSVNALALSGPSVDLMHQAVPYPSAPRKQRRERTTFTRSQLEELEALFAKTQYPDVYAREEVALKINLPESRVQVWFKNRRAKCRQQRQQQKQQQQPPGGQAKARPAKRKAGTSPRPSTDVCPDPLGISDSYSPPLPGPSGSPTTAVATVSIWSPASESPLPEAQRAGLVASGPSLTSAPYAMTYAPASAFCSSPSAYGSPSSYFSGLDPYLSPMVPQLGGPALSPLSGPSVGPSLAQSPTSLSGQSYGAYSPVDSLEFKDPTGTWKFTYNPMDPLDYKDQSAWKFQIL
sequence,measurement,setting,value
TATGGT,binding signal,[1],"1.24 fold enrichment (6-mer frequency, TF over GST control)"
same,binding signal,[2],"1.38 fold enrichment (6-mer frequency, TF over GST control)"
same,binding signal,[3],"1.16 fold enrichment (6-mer frequency, TF over GST control)"
same,binding signal,[4],"1.49 fold enrichment (6-mer frequency, TF over GST control)"
same,binding signal,[5],"1.34 fold enrichment (6-mer frequency, TF over GST control)"
same,binding signal,[6],"1.44 fold enrichment (6-mer frequency, TF over GST control)"
same,binding signal,[7],"1 fold enrichment (6-mer frequency, TF over GST control)"
same,binding signal,[8],"1.5 fold enrichment (6-mer frequency, TF over GST control)"
same,binding signal,[9],"1.29 fold enrichment (6-mer frequency, TF over GST control)"
same,binding signal,[10],"1.27 fold enrichment (6-mer frequency, TF over GST control)"
